Compound activity from PubChem BioAssay.
The list is not random: actives were taken first. Their share in the collection is about 2.4%.
PREPL inh: inhibits the human prolyl oligopeptidase-like enzyme; Q4J6C6; recombinant PREPL, fluorescence polarization activity-based probe; inhibition, % at 5.96 µM; 320,000 compounds, 0.68% hits; in the data active = inhibition above about 43%;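 also: 0% = enzyme with DMSO and 100% = wells lacking enzyme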
PP1 counter: blocks human PP1-alpha phosphatase, a PP5 counter-screen. inhibition, % at 6.7 µM. 320,000 compounds, 0.9% hits. P62136. purified PP1alpha, OMFP fluorescence;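 active = inhibition above the mean inhibition of all tested compounds plus 3 SD, computed separately for each screening campaign, cut at about 15% in these data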
Rpn11 inh: inhibitors of human proteasome Rpn11 | AID 588493 | 360,000 compounds, 0.59% hits | O00487 | human 26S proteasome, Ub4-pepOG fluorescence polarization; 20S core pre-blocked with epoxomicin | inhibition, % at 20 µM;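 active = inhibition at 20 µM, scaled to each plate's controls, above about 33%, limit read from the data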
PP5 primary: PP5 (human) phosphatase inhibition; P53041; purified PP5c, OMFP substrate fluorescence; inhibition, % at 6.7 µM; 320,000 compounds, 0.18% hits;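 active = inhibition above the campaign's mean inhibition across all tested compounds plus 3 SD, cut at about 9.5% in these data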;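 also: 0% = DMSO only and 100% = 100 µM cantharidin control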
NadD inh: blocks S. aureus nicotinate mononucleotide adenylyltransferase. purified NadD enzyme, colorimetric absorbance read-out. inhibition, % at 20 µM. 360,000 compounds, 0.78% hits; in the data active = inhibition above about 26%
NadD conf: confirmation of Staphylococcus aureus NadD inhibitors; 2,000 compounds, 13% hits; inhibition, % at 20 µM; AID 624309; shares compounds with NadD inh; purified S. aureus NadD, colorimetric enzyme assay; in the data active = inhibition mostly above about 42%, no sharp cut-off; inactive = mostly below about 42%
The depositor's hits bear a star.

For COc1ccc(CCNc2c3ccccc3nc3ccccc23)cc1OC the results were PREPL inh -37, PP1 counter -2, Rpn11 inh -5, PP5 primary 0 and NadD inh -1.
CCCNC(=O)CN1C(=O)NC(CC)(c2ccc(F)cc2)C1=O (stereo not drawn) was read as PREPL inh 6, PP1 counter 14, Rpn11 inh 5, PP5 primary 1 and NadD inh 0.
For Cc1ccc(C2(SCC(N)C(=O)O)c3ccccc3-c3ccccc32)cc1 (stereo not drawn) the results were Rpn11 inh 6, NadD inh 39* and NadD conf 54*.
CC(=O)Nc1ccc(OCCOc2ccc(/C=C3\C(=N)N4N=C(C)SC4=NC3=O)cc2)cc1 was read as PREPL inh -1, PP1 counter -2, Rpn11 inh -1, PP5 primary 2 and NadD inh 12.
For O=c1[nH]c(C2CCN(S(=O)(=O)c3ccc4c(c3)OCCO4)CC2)nc2c1nnn2Cc1c(F)cccc1Cl the results were PREPL inh -5, PP1 counter 17*, Rpn11 inh -24, PP5 primary 4, NadD inh 33* and NadD conf 30.
Screening N=C1/C(=C\c2ccc(OC(=O)c3ccco3)cc2)C(=O)N=C2SC(N3CCCCC3)=NN12 returned PREPL inh 39, PP1 counter 8, Rpn11 inh 7, PP5 primary 4 and NadD inh 28.
Screening COc1ccc(Cl)cc1C(=O)NC(=S)Nc1nc(C)cc(C)n1 returned PREPL inh 3, PP1 counter 0, Rpn11 inh 3, PP5 primary -2 and NadD inh 4.
For O=C(C[n+]1ccc(C(=O)N/N=C/c2ccc(Br)cc2)cc1)c1ccccc1 the results were PREPL inh 36, PP1 counter 2, Rpn11 inh 11, PP5 primary 1 and NadD inh -1.
Screening CC1CCCC(C)N1c1nnc(NC(=O)c2cc(-c3ccc(Br)cc3)on2)s1 (stereo not drawn) returned PREPL inh -3, PP1 counter 1, Rpn11 inh 34, PP5 primary -1, NadD inh 41* and NadD conf 20.
`C=CCN1CCc2nc(N)sc2CC1` gave Rpn11 inh 7, NadD inh 30* and NadD conf 21.
Screening CC(C)(C)c1ccc(NC(=O)c2cc(C3CCCN(C(=O)CCc4ccccc4)C3)on2)cc1 (stereo not drawn) returned Rpn11 inh -1 and NadD inh 0.
Screening CC1CC2=C(NC(=S)NC2c2ccccc2F)/C(=C/c2ccccc2F)C1 (stereo not drawn) returned PREPL inh 1, PP1 counter 4, Rpn11 inh 1, PP5 primary 4, NadD inh 32* and NadD conf 23.
Screening Cc1cc(=O)oc2cc(OCC(=O)NC3(C#N)CCCCC3)c(Cl)cc12 returned Rpn11 inh -3 and NadD inh -3.
For COc1ccc2nc(-n3c(O)c(C4=c5ccccc5=NC4=O)[nH]c3=S)sc2c1 the results were PREPL inh 12, PP1 counter 15*, Rpn11 inh -15, PP5 primary 3, NadD inh 52* and NadD conf 11.
COc1ccc(Nc2nc(-c3cc4cccc(OC)c4oc3=O)cs2)cc1 was read as PREPL inh 25, PP1 counter 1, Rpn11 inh -1, PP5 primary 1, NadD inh 44* and NadD conf -4.
Screening O=c1[nH]c(Cc2ccccc2)nc2scc(-c3ccccc3)c12 returned PREPL inh -5, PP1 counter 2, Rpn11 inh 1, PP5 primary 1 and NadD inh -5.
COc1ccc(N(CC(=O)NCc2ccco2)C(=O)CCC(=O)Nc2nccs2)c(OC)c1 was read as PREPL inh 4, PP1 counter -1, Rpn11 inh 5, PP5 primary -1 and NadD inh -1.
For CC(C)(C)c1ccc(C(=O)NC2CCS(=O)(=O)C2)cc1 (stereo not drawn) the results were PREPL inh -4, PP1 counter -2, Rpn11 inh 3, PP5 primary 1 and NadD inh -4.
For COC(=O)c1ccc2nc(-c3ccc(Cl)cc3)c(Cc3ccc(OC)cc3C)n2c1 the results were NadD inh 24.
